Some test systems named below: SRPK2; SRPK3; STK16; STK33; STK35; STK36; STK39; SYK; SgK110; TAOK1; TAOK2; TAOK3; TBK1; TEC; TESK1; TGFBR1; TGFBR2; TIE1.
Conditions in all cases: concentration: 1 μM, replicates: in singlicate; n = 1
A further experiment has as its system T1, TAK1.
T1 construct: gene MAP3K7

A further experiment relates to T2, TIE2.
T2 construct: gene TEK

Molecules are shown by their SMILES.
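Note: KINOMEscan kinase panel screen.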

Consider `CS(=O)(=O)CCNCc1nc(-c2ccc3ncnc(Nc4ccc(OCc5ccccc5)c(Cl)c4)c3c2)cs1.Cl` [GW582764], for which the “%Inh” value in the experiment on SRPK2 was 36%; in the experiment with SRPK3 it was 0%; with STK16 it was 0%; with STK33, 0%; in the experiment on STK35 it was 0%; in the experiment on STK36 it was 0%. Further, the “%Inh” value in the experiment on STK39 was 4%; with SYK, 20%; in the experiment with SgK110, 0%; with TAK1, 0%; in the experiment with TAOK1, 0%; in the experiment on TAOK2, 0%. Besides, the “%Inh” value with TAOK3 stood at 0%; in the experiment with TBK1, 0%; with TEC, 0%; in the experiment with TESK1 it was 19%; in the experiment on TGFBR1, 58%; with TGFBR2, 0%. Further, the “%Inh” value in the experiment with TIE1 and with TIE2 was 0% throughout.

`Nc1nccc(-c2c(-c3ccc(F)cc3)ncn2C2CCN(Cc3ccccc3)CC2)n1` [SB-219980]: the “%Inh” value in the experiment with SRPK2 is 0%; in the experiment with SRPK3 it was 0%; in the experiment with STK16 it was 0%; in the experiment with STK33, 33%; in the experiment with STK35, 79%; in the experiment with STK36, 29%. Besides, the “%Inh” value is 0% with STK39; 0% in the experiment on SYK; 0% in the experiment on SgK110; 7% with TAK1; 31% in the experiment with TAOK1; 0% in the experiment on TAOK2. The “%Inh” value in the experiment on TAOK3 was 10%; in the experiment with TBK1, 0%; in the experiment with TEC, 0%; in the experiment with TESK1, 0%; in the experiment with TGFBR1, 7%; in the experiment with TGFBR2, 12%. Further, the “%Inh” value in the experiment on TIE1 was 1%; in the experiment with TIE2 it was 0%.

On to `Cc1ccc(NC(=O)c2ccc(Cl)cc2)cc1-c1ccc(C(=O)Nc2ccncc2)cc1` [GSK1398467], for which the “%Inh” value in the experiment with SRPK2 came to 0%; in the experiment on SRPK3 it was 0%; in the experiment with STK16 it was 7%; in the experiment on STK33, 0%; in the experiment on STK35 it was 0%; in the experiment with STK36 it was 0%. For the same compound, the “%Inh” value in the experiment on STK39 came to 6%; with SYK, 3%; in the experiment with SgK110 it was 0%; with TAK1 it was 0%; in the experiment with TAOK1 it was 0%; in the experiment on TAOK2, 0%. The “%Inh” value turned out to be 0% with TAOK3; 7% with TBK1; 12% with TEC; 14% in the experiment on TESK1; 1% in the experiment with TGFBR1; 0% in the experiment on TGFBR2. Further, the “%Inh” value with TIE1 and with TIE2 was 0% in each case.

Turning to `CCCCc1nn2ncccc2c1-c1ccnc(NC2CC2)n1` [GW684374], the “%Inh” value in the experiment on SRPK2 was determined as 0%; in the experiment with SRPK3, 0%; in the experiment with STK16 it was 20%; with STK33, 0%; in the experiment with STK35, 0%; with STK36 it was 0%. The “%Inh” value in the experiment with STK39, with SYK, in the experiment with SgK110, in the experiment with TAK1, in the experiment with TAOK1 and with TAOK2 was 0% each time. Besides, the “%Inh” value with TAOK3 is recorded as 0%; in the experiment with TBK1 it was 7%; in the experiment on TEC it was 3%; with TESK1, 13%; in the experiment on TGFBR1, 29%; in the experiment on TGFBR2, 7%. Moreover, the “%Inh” value with TIE1 and in the experiment with TIE2 was 0% in each case.

In the case of `Nc1cccc(-c2ccc3c(N)n[nH]c3c2)n1` [GSK2192730], the “%Inh” value is recorded as 0% with SRPK2; 0% in the experiment on SRPK3; 27% in the experiment on STK16; 0% in the experiment with STK33; 0% in the experiment with STK35; 0% in the experiment with STK36. Further, the “%Inh” value amounted to 1% in the experiment on STK39; 0% in the experiment on SYK; 0% with SgK110; 43% in the experiment on TAK1; 1% with TAOK1; 0% in the experiment on TAOK2. Also, the “%Inh” value turned out to be 0% with TAOK3; 18% in the experiment on TBK1; 0% with TEC; 13% in the experiment with TESK1; 3% with TGFBR1; 0% with TGFBR2. Also, the “%Inh” value in the experiment on TIE1 and in the experiment with TIE2 was 0% throughout.

Regarding `Fc1ccc(-c2nn3cccc(F)c3c2-c2ccncc2)cc1` [GW475620], the “%Inh” value in the experiment with SRPK2 was determined as 0%; in the experiment with SRPK3, 16%; in the experiment with STK16, 0%; in the experiment on STK33, 5%; with STK35, 0%; in the experiment with STK36 it was 28%. Also, the “%Inh” value came to 1% in the experiment with STK39; 14% in the experiment with SYK; 0% in the experiment with SgK110; 0% in the experiment with TAK1; 0% with TAOK1; 0% in the experiment on TAOK2. Also, the “%Inh” value is reported as 0% in the experiment on TAOK3; 22% in the experiment on TBK1; 0% in the experiment on TEC; 4% in the experiment with TESK1; 17% in the experiment on TGFBR1; 11% with TGFBR2. The “%Inh” value with TIE1 worked out at 7%; in the experiment with TIE2 it was 1%.

With `COC(=O)c1cccc(NC(=O)NC2CCN(c3ccnc(Nc4ccc(OC)cc4)n3)C2)c1` (stereo not shown) [GSK1379746], the “%Inh” value with SRPK2 is reported as 28%; in the experiment with SRPK3 it was 0%; with STK16, 8%; in the experiment on STK33, 0%; in the experiment on STK35, 0%; with STK36 it was 0%. Besides, the “%Inh” value in the experiment with STK39 is listed as 5%; in the experiment on SYK, 0%; with SgK110, 0%; in the experiment on TAK1, 0%; in the experiment with TAOK1, 0%; in the experiment with TAOK2, 0%. The “%Inh” value in the experiment with TAOK3 was 0%; with TBK1, 0%; in the experiment on TEC, 14%; in the experiment with TESK1 it was 13%; with TGFBR1, 41%; in the experiment on TGFBR2, 0%. For the same compound, the “%Inh” value in the experiment on TIE1 and in the experiment on TIE2 was 0% throughout.

Turning to `COc1ccc(CSc2nnc(-c3ccc4c(c3)CCO4)o2)cc1`, the “%Inh” value was determined as 0% in the experiment with SRPK2; 0% in the experiment with SRPK3; 5% in the experiment on STK16; 0% with STK33; 0% in the experiment on STK35; 0% in the experiment on STK36. Further, the “%Inh” value came to 0% in the experiment on STK39; 0% in the experiment with SYK; 26% with SgK110; 0% in the experiment on TAK1; 0% in the experiment with TAOK1; 0% in the experiment on TAOK2. Moreover, the “%Inh” value in the experiment with TAOK3 was 0%; in the experiment on TBK1 it was 11%; in the experiment with TEC, 0%; with TESK1, 0%; with TGFBR1, 0%; in the experiment with TGFBR2, 0%. The “%Inh” value in the experiment with TIE1 and in the experiment with TIE2 was 0% each time.

Turning to `CC(=O)c1cccc(NC(=O)NC2CCN(c3ccnc(Nc4ccc(F)cc4)n3)C2)c1` (stereo not shown) [GSK1379710], the “%Inh” value in the experiment with SRPK2 is 28%; with SRPK3, 0%; in the experiment on STK16 it was 1%; with STK33 it was 6%; in the experiment on STK35, 1%; with STK36, 0%. For the same compound, the “%Inh” value with STK39 came out at 25%; in the experiment on SYK it was 29%; in the experiment with SgK110 it was 0%; in the experiment with TAK1, 0%; in the experiment with TAOK1, 2%; in the experiment on TAOK2 it was 0%. The “%Inh” value in the experiment with TAOK3 was determined as 11%; in the experiment on TBK1, 18%; in the experiment with TEC it was 4%; in the experiment on TESK1, 20%; in the experiment on TGFBR1 it was 38%; with TGFBR2, 0%. For the same compound, the “%Inh” value in the experiment on TIE1 and with TIE2 was 0% each time.

Regarding `CC(=O)c1c(C)c2cnc(Nc3ccc(N4CCNCC4)cn3)nc2n(C2CCCC2)c1=O`, the “%Inh” value in the experiment with SRPK2 is on record as 0%; in the experiment on SRPK3 it was 0%; in the experiment on STK16, 0%; in the experiment on STK33, 0%; with STK35, 8%; in the experiment with STK36, 0%. For the same compound, the “%Inh” value is given as 0% with STK39; 0% in the experiment with SYK; 0% in the experiment on SgK110; 28% with TAK1; 0% in the experiment with TAOK1; 0% with TAOK2. Further, the “%Inh” value was determined as 0% in the experiment on TAOK3; 4% in the experiment on TBK1; 0% in the experiment with TEC; 12% with TESK1; 3% in the experiment with TGFBR1; 0% in the experiment on TGFBR2. Moreover, the “%Inh” value with TIE1 and in the experiment with TIE2 was 0% throughout.

Regarding `CCn1c(-c2c(N)noc2C)nc2cnccc21` [SB-737856], the “%Inh” value was determined as 0% in the experiment on SRPK2; 2% in the experiment with SRPK3; 0% in the experiment on STK16; 0% in the experiment with STK33; 0% in the experiment with STK35; 0% with STK36. The “%Inh” value in the experiment on STK39 worked out at 6%; in the experiment with SYK, 1%; with SgK110, 0%; in the experiment with TAK1, 0%; in the experiment on TAOK1, 0%; with TAOK2 it was 0%. Also, the “%Inh” value in the experiment with TAOK3 is 0%; in the experiment on TBK1 it was 0%; in the experiment on TEC it was 1%; in the experiment with TESK1 it was 54%; in the experiment with TGFBR1 it was 4%; in the experiment on TGFBR2 it was 0%. Besides, the “%Inh” value in the experiment with TIE1 and with TIE2 was 0% in each case.

Values taken from PMC5540273 (PLoS ONE, 2017).
